FXN GAA850 act – activators of GAA850 frataxin (FXN) promoter; HEK293 lucGAA850 FXN promoter luciferase reporter, 24 h; percent of 10 µM SAHA response; actives 0.56% (n = 360,000); activation, % at 6 µM; AID 540364;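 active means activation above the average of all compounds screened plus 3 SD, cutoff fixed separately per campaign, cut at about 7.5% in these data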;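 further: 0% = DMSO wells and 100% = 10 µM SAHA wells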
H9c2 protect – modulators protecting cardiomyocytes from myocardial damage | H9c2 cardiomyocytes, H2O2 injury protection, ATPLite, 2 h | protection from H2O2 cell death, % at 20 µM | actives 0.63% (n = 360,000);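 active means compounds giving at least 50% protection of heart cells from peroxide-induced death in the single-dose screen, raw or plate-pattern-corrected value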;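 further: 0% = DMSO wells with peroxide and 100% = DMSO wells without peroxide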
NR2F2 inh – blocks human COUP-TFII nuclear receptor | HEK293T NGFI-A luciferase reporter, luminescence | actives 0.7% (n = 370,000) | inhibition, % at 8.6 µM | AID 686940 | P24468;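 active means inhibition above a per-plate cutoff, mean inhibition of test wells between control levels plus 3 SD, cut at about 38% in these data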;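 further: cells cotransfected with COUP-TFII expression vector driving the NGFI-A reporter; 0% = median of COUP-TF2 test wells and 100% = reporter-only cells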
SMARCA2 act – activators of SMARCA2 function; actives 1% (n = 370,000); AID 652017; MG213 cells, MMTV-luciferase reporter, dexamethasone, overnight; activation, % at 9.1 µM; in the data active means activation above about 7.8%;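 further: 0% = vehicle wells and 100% = reference activator wells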
GalR3 antag – antagonists of human GalR3; O60755; AID 651719; actives 0.44% (n = 360,000); HEK293 GalR3-CNG cAMP membrane potential fluorescence; galR3 body fused to GalR1 C-terminus; inhibition, % at 3 µM;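 active means inhibition above the screen-wide average plus 3 SD, cut at about 13% in these data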;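 further: forskolin and galanin both at EC90 stimulate the cells; cAMP rise reported by CNG channel membrane potential dye signal; 0% = forskolin plus galanin with DMSO and 100% = forskolin alone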
Target sequence (O60755 1-299 limits assumed): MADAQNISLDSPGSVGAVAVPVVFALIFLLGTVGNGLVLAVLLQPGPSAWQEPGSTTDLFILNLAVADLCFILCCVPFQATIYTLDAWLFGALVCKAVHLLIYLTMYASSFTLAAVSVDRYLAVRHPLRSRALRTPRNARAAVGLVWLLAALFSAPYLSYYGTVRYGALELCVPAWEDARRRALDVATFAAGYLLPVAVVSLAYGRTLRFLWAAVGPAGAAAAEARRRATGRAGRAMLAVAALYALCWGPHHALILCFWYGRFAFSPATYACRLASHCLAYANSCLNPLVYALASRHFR
Gli-Sufu block – blocks Gli-Sufu signaling in a luciferase reporter | actives 0.74% (n = 340,000) | Sufu-KO-LIGHT fibroblasts, Gli luciferase reporter luminescence | inhibition, % at 5 µM;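 active means inhibition above about 55%, limit read from the data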;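 further: 0% = DMSO-treated cells and 100% = wells with medium but no cells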
GAA30 FXN cntr – activates GAA30 frataxin promoter, counter-screen for GAA850 activators; shares compounds with FXN GAA850 act; HEK293 lucGAA30 FXN promoter luciferase, 24 h; DMSO = 0%, 5 µM ipriflavone = 100%; activation, % at 6 µM; actives 66% (n = 1,900); AID 588350;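 active means mean activation above the mean of solvent-only control wells plus 3 SD, cut at about 22% in these data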;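 further: counterscreen of GAA850 promoter hits where activity marks nonselective or luminescence artifacts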
GAA850 confirm – GAA850 FXN promoter activation confirmation. shares compounds with FXN GAA850 act. HEK293 lucGAA850 FXN promoter luciferase reporter, 24 h; 100% = activation by SAHA. actives 86% (n = 1,900). activation, % at 6 µM;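 active means mean activation above a set limit taken from the primary screen, cut at about 8% in these data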;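 further: 0% = DMSO wells and 100% = 10 µM SAHA wells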
The depositor's hits bear a star; / = no result shown. Compounds with a hit are over-represented: about 3.4% of the library has one in this group of screens.

SMILES	FXN GAA850 act	H9c2 protect	NR2F2 inh	SMARCA2 act	GalR3 antag	Gli-Sufu block	GAA30 FXN cntr	GAA850 confirm
Cc1cc(-c2ccc(N3CCOCC3)cc2)nc2ccccc12	8.0*	-20	-68	0	-5	-40	130*	50*
CC1CCN(Cc2nnnn2CCCC(=O)NCCN2CCOCC2)CC1	1	3	-7	1	0	-13	/	/
COc1cc(/C=C/c2nc3ccccc3c(=O)[nH]2)cc(Br)c1O	2	17	-17	3	-1	-6	/	/
CCOC(=O)[C@@]12CCCC=C1N(CCc1ccc(Cl)cc1)C(=O)[C@H]2CC(=O)NCc1cccc(C(F)(F)F)c1	/	/	6	-5	/	/	/	/
COCc1cc(C)nc(OCC(=O)N/N=C/c2ccc(-c3cc([N+](=O)[O-])ccc3C)o2)c1C#N	1	2	4	-2	0	-1	/	/
COc1ccc([N+](=O)[O-])cc1Nc1c2ccccc2nc2ccccc12	9.3*	-20	14	-4	-9	40	3	21*
Cc1cc(NC(=O)CSc2nc(C(C)C)nc3sc(C)c(C)c23)no1	7.9*	-7	-15	-2	1	4	-6	13*
O=C1c2ccccc2C(=O)N1CCc1c[nH]c2ccccc12	9.0*	-14	-34	7	-7	-94	88*	37*
CCCCCCCCN1C(=O)[C@@H](CC(=O)NCCc2ccccc2OC)C[C@@]2(C(=O)OC)C1=C[C@H](COCc1ccccc1)O[C@@H]2C	/	/	8	-5	/	/	/	/
NC(=S)NN=C1c2ccccc2-c2cc(Br)ccc21	11*	-2	32	0	-7	15	17	14*
Cc1occc1C(=O)N/N=C/c1ccc(-c2ccccc2)cc1	2	-14	-51	7	-10	-163	/	/
Cc1cccc(C(=O)Nc2ccc(C(=O)/C=C/c3ccncc3)cc2)c1	17*	-21	-38	-6	-8	-15	16	27*
O=C(Nc1ccc(Cl)cc1)C1CCCCN1S(=O)(=O)c1ccccc1 (stereo not drawn)	7.9*	-13	15	-4	-5	29	24*	8.3*
O=C(Cc1n[nH]c(=O)c2ccccc12)OCC(=O)c1ccc(F)cc1	2	42	-20	-1	-4	-7	/	/
Cn1c(SCC(=O)NCCN2CCCCC2)nc2cccnc21	/	/	-5	5	/	/	/	/
O=c1cc(-c2ccccc2)oc2ccc(O)cc12	9.2*	-8	-30	4	-7	-62	134*	42*
O=C(Nc1ccon1)c1cc2c(s1)CCCC2	3	-9	/	/	/	-81	/	/
CC(C)(C)c1ccc(OCCn2ccccc2=O)cc1	8.5*	-6	-44	3	-2	-105	100*	41*
CCn1c(=O)c(C(=O)NCc2ccccc2)c(O)c2ccccc21	2	14	-1	-1	-8	7	/	/
CC[C@@]12C(=O)N(c3cccc(Cl)c3)C(=O)N1[C@H](c1ccc(Br)cc1)[C@@H]1C(=O)N(C(C)(C)C)C(=O)[C@@H]12	14*	-3	2	1	-9	1	35*	17*
CCCOc1ccc(OCCSc2nnc(N)s2)cc1	2	/	-11	-1	-4	-14	/	/
C=CCn1c(SC(C)C(=O)NCc2ccc3c(c2)OCO3)nc2scc(-c3ccccc3)c2c1=O (stereo not drawn)	7.8*	12	10	-2	-4	1	12	10*
CC(C)(C)c1csc(N/N=C/c2cccnc2)n1	7.9*	-5	-22	1	-4	-35	91*	37*
OCC1(Cc2ccccc2)CCN(Cc2cnc(-c3cccc4ccccc34)nc2)CC1	-1	3	-10	-2	-5	22	/	/
CCC(=O)N1CCc2cc(Br)c(S(=O)(=O)N3CCC(C(=O)NC(C)(C)C)CC3)cc21	/	/	10	-1	/	/	/	/
CCC(C)N(CCNC(=O)c1ccc2c(c1)NC(=O)c1ccccc1S2)C1CCCCC1 (stereo not drawn)	11*	9	11	-1	-7	14	18	11*

Screening data from PubChem BioAssay.
